Screening results deposited in PubChem by National Center for Advancing Translational Sciences (NCATS).
Rows were chosen to be rich in hits. Some 11% of all compounds tested hit in one or more screens of this group.
G9a block – qHTS Assay for Inhibitors of Histone Lysine Methyltransferase G9a. Histone-lysine N-methyltransferase EHMT2 (Homo sapiens), Q96KQ7. G9a H3K9 monomethylation, AlphaScreen, 2 h. Potency, µM (series often up to 102 µM), for inactives: at the top dose activity, negative = inhibition, actives largely listed as inhibitors. 350,000 compounds, 8.8% hits; note: potency is the fitted concentration of half-maximal effect; nearly all actives have a fitted effect of over 75% in size
Target sequence (Q96KQ7 913-1193 limits assumed): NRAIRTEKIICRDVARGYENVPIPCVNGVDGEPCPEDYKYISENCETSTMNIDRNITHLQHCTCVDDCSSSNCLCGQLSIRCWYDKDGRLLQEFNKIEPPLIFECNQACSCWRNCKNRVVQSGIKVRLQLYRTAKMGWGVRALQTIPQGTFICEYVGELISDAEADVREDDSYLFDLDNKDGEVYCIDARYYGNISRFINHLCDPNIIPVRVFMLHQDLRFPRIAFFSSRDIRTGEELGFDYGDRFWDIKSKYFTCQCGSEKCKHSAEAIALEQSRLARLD
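Compounds were preincubated with 20 nM G9a for 15 min, after which biotinylated H3K9 peptide (500 nM) and SAM (20 uM) started a 2 h room-temperature reaction. Monomethylated product was quantified by antibody-based AlphaScreen chemiluminescence.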
Sfp PPTase inh – qHTS Assay for Inhibitors of Bacillus subtilis Sfp phosphopantetheinyl transferase (PPTase). 4'-phosphopantetheinyl transferase ffp (Bacillus subtilis), Q9F4F7. Biochemical Sfp PPTase activity, qHTS. Potency, µM, for inactives: largest response in the series, negative = inhibition, actives largely listed as inhibitors. 310,000 compounds, 3.5% hits;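 note: the enzyme is Sfp with the accession as filed and its product quenches rhodamine fluorescence; potency is the fitted concentration of half-maximal effect; 0% = enzyme reaction without inhibitor and -100% = no enzyme wells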
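Buffer: 50 mM Hepes-Na pH 7.6, 10 mM MgCl2, 0.01% Nonidet P-40, 0.01% BSA. Enzyme 15 nM, pre-exposed to compound 15 min; substrates then added and fluorescence change tracked over 30 min.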
Tau fibril FP – qHTS for Inhibitors of Tau Fibril Formation, Fluorescence Polarization; 280,000 compounds, 0.39% hits; K18 P301L tau heparin fibrillization, Alexa594 FP, 6 h; Potency, µM (highest dose often 57.7 µM), for inactives: top-dose activity, negative = inhibition, usual class: inhibitors; Microtubule-associated protein tau (Homo sapiens), P10636; note: potency is the fitted concentration of half-maximal effect; nearly all actives have a fitted effect of over 55% in size
Target sequence (P10636 561-689 P618L limits assumed): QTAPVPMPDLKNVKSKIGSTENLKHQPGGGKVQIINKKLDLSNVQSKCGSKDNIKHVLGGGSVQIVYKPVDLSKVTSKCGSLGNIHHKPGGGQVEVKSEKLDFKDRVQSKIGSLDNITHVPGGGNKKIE
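Recombinant K18 P301L […], labeled with Alexa 594 at 0.24 uM over 15 uM unlabeled; heparin inducer 20 uM final; 37 C, 6 hr; FP endpoint.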
Tau fluor cs – Counterscreen qHTS for Inhibitors of Tau Fibril Formation, Fluorescence Polarization | Potency, µM (series often up to 57.7 µM), for the others: at the top dose activity change, negative = decrease | tau K18 P301L Alexa594 fluorescence, heparin fibrillization | 280,000 compounds, 0.93% hits; note: potency is the fitted concentration of half-maximal effect; nearly all actives have a fitted effect of over 55% in size
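Human tau K18 P301L (15 uM unlabeled, 0.24 uM Alexa 594-labeled) in 100 mM sodium acetate pH 7 with 20 uM heparin, 6 hr at 37 C. ThT 30 uM added, 1 hr ambient; Alexa 594 FP and total fluorescence read at 555/632 nm.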
FBPA coupling cs – qHTS Assay for Inhibitors of Fructose-1,6-bisphosphate Aldolase from Giardia Lamblia: Coupling assay counterscreen; coupling enzyme system counterscreen, AmpLite Red fluorescence; activity change, negative = inhibition, % at 58.2 µM, hits read low; 290,000 compounds, 0.67% hits; AID 2472, 2010; in the data active = activity change below about -30%
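Fluorescence at 525 nm excitation and 598 nm emission measured inhibition of the coupled detection system without aldolase. Compounds (at 57.5 uM final) were preincubated 10 min at room temperature with coupling enzyme reagent before a 20 min substrate/AmpLite Red step.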
Tau ThT inhib – qHTS for Inhibitors of Tau Fibril Formation, Thioflavin T Binding. Microtubule-associated protein tau (Homo sapiens), P10636. recombinant tau K18 P301L, heparin-induced fibrillization, ThT fluorescence. Potency, µM (doses to about 57.4 µM), without a hit: at the top dose activity, negative = inhibition, hits mostly inhibitors. 270,000 compounds, 2.1% hits. AID 1460, 2008; note: potency is the fitted concentration of half-maximal effect; nearly all actives have a fitted effect of over 55% in size
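Fibril formation assay: tau K18 P301L at 15 uM with trace Alexa 594 label, heparin inducer 20 uM, pH 7 sodium acetate buffer, 37 C for 6 hr; endpoint ThT signal.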
* = called active by the depositor; ? = inconclusive; . = no result shown; ! = not active in a repeat; [ ] = dose if it differs, or a comment. Unless noted, calls come from the whole dose curve; as a rule, active = well fitted curve in the direction sought with a large enough effect; inconclusive = small, poorly fitted or top-dose-only effect, or another doubt; inactive = no such curve, though single readings can be large; an effect the other way counts as inactive or inconclusive. Unless noted, % is set by controls: 0 for no effect and ±100 for the full control effect.

SMILES	G9a block	Sfp PPTase inh	Tau fibril FP	Tau fluor cs	FBPA coupling cs	Tau ThT inhib
COc1ccc2nc(N3CCN(C(=O)c4ccc5ncsc5c4)CC3)sc2c1	-5.5%[0.501 µM]	.	.	.	.	.
COC(=O)C1(Cc2ccccc2)C=C2C(=C(C(C)C)C(=O)C2C)CN1 (stereo unspecified)	.	-15.3%	-4.2%	-15.7%	-14.7	?
O=C(/C=C/c1ccccc1)NNc1ccc(Cl)cc1	8.91µM*	-15.4%	0.5%	-13.1%	0.9	-13.1%
Cc1cc(C)cc(Oc2nc3c(C)cccn3c(=O)c2/C=C(\C#N)c2nc3ccccc3s2)c1	-49.3%[59 µM]	.	-2.5%	-1.3%	.	-11.0%
O=C(CCNc1n[nH]c(=O)[nH]c1=O)N1CCCCC1	20.3%[59 µM]	22.3%	5.3%	12.4%	0.4	9.8%
CCCc1ccc(OCc2ccc(C(=O)Nc3ccccc3C(=O)OC)o2)cc1	65.5%[59 µM]	.	-4.3%	-21.9%	.	?
Cc1ccccc1CC1CCN(CCCNC(=O)Nc2ccccc2)CC1	0.5%	3.1%	.	.	-0.1	.
CCOC(=O)CSc1nc2c(sc(=S)n2-c2ccccc2)c(=O)n1-c1ccc(OC)cc1OC	1.58µM*	31.6µM*	.	.	1.0	.
Cc1ccc(-n2ncc3c(Nc4cccc(C(F)(F)F)c4)ncnc32)cc1C	-5.0%[59 µM]	.	10µM*	?	.	14.5%
CCOC(=O)CSc1nc(Nc2ccc3c(c2)OCO3)c2ccccc2n1	-26.7%	-0.5%	14.1%	12.6µM*[quencher]	-6.5	?
S=c1[nH]nc(-c2ccc3ncccc3c2)n1-c1ccc2c(c1)OCCO2	2.24µM*	79.4µM*	6.2%	3.8%	3.8	-7.2%
CCOc1ccc(NC(=O)CSc2ccc(-c3ccco3)nn2)cc1	?	-11.7%	.	.	.	.
O=C(c1cnccn1)N1CCC2(CC1)CN(c1ncccn1)C2	0.6%[12.7 µM]	21.3%	.	.	2.6	.
O=C1C(=O)N(Cc2ccc(Cl)c(Cl)c2)c2ccccc21	.	50.1µM*	-3.6%	-26.8%	-1.4	14.1µM*
COc1ccc(N2CCN(C(=O)CN3C(=O)NC4(CCCc5ccccc54)C3=O)CC2)cc1 (stereo unspecified)	39.8µM*	.	.	.	.	.
O=C(/C=C/c1ccc(O)c(O)c1)OCCc1ccccc1	3.55µM*	?	?	11.2µM*[quencher]	-1.4	?
O=C(CN1C(=O)CCC1=O)NNc1ccc2ccccc2c1	8.91µM*	1.4%	10.2%	1.6%	0.9	-6.8%
COc1ccc(CNC(=O)C2CCN(c3nnc(-n4cccc4CNc4ccc(C)cc4)s3)CC2)c(OC)c1	1.41µM*	.	-1.1%	-25.2%	.	?
COc1ccc(NC(=O)N2CCCC3(CCN(S(C)(=O)=O)CC3)C2)cc1	6.2%[12.7 µM]	12.3%	.	.	-1.6	.
Cc1nc2ccc(NC(=S)N3CCOCC3)cc2nc1C	44.7µM*	-17.9%	-3.2%	10.7%	-25.4	-2.4%
COc1ccc([N+](=O)[O-])cc1NS(=O)(=O)c1ccccc1	0.794µM*	8.8%	4.4%	-5.2%	2.8	1.4%
O=C1Nc2ccc(Cl)cc2C(=O)C1(F)c1ccccc1 (stereo unspecified)	-1.9%	2.6%	?	-21.0%	-2.6	?
CCn1c2ccccc2c2cc(NC(=O)c3ccc(=O)oc3)ccc21	44.7µM*	-15.2%	18.0%	?	3.8	?
C=CCOC(=O)N[C@H](c1ccccc1)C(C(C)=O)C(C)=O	.	9.1%	-5.2%	-10.5%	9.9	-9.5%
CC(C)CC1N=C2c3ccccc3N=C(SCC(=O)NCCc3ccc(Cl)cc3)N2C1=O (stereo unspecified)	-2.8%[12.7 µM]	.	-2.6%	-12.7%	.	-3.8%
SMILES	G9a block	Sfp PPTase inh	Tau fibril FP	Tau fluor cs	FBPA coupling cs	Tau ThT inhib
CCCCCCCCCCCCCCC/C=C/[C@@H](O)[C@H](NC(=O)CCCCCCCCCCCCC)OC (tested in a mixture with another compound)	20µM*	.	-4.6%	-4.9%	.	-0.4%
O=C(Nc1ccc2oc(-c3cccnc3)nc2c1)c1ccco1	50.1µM*	9.2%	0.2%	-10.2%	.	?
Cc1cc(N2C(=O)C(O)=C(C(=O)c3cc4ccccc4o3)C2c2cccc(Cl)c2)no1 (stereo unspecified)	39.8µM*	0.4%	.	.	.	.
Cn1c(C(=O)c2ccncc2)cc2ccccc21	15.4%	4.8%	3.4%	-13.3%	-1.7	?
COc1cccc(N2CCN(C(=O)c3ccc(CS(=O)c4ccc(C)cc4)o3)CC2)c1 (stereo unspecified)	50.1µM*	8.3%	.	.	.	.
CCc1ccc(NC(=O)CNCc2ccc(OC)c(OC)c2)cc1	-50.5%	?	.	.	1.8	.
Cc1ccccc1-c1nc(C#N)c(N2CCC(C)CC2)o1	35.5µM*	-7.7%	.	.	-0.9	.
CCOC(=O)CNC(=O)Nc1cc(C(=O)NCc2ccccc2OC)ccc1N1CCCC1	-1.6%[12.7 µM]	.	-0.5%	-2.5%	.	-5.4%
Cc1ccc(CNC(=O)CCn2cc(-c3ccc(C)cc3)nc2-c2ccncc2)cc1	44.7µM*	-3.7%	.	.	2.1	.
CCOC(=O)c1ccc(S(=O)(=O)n2c(=O)oc3ccccc32)cc1	20.5%[12.7 µM]	.	.	.	.	.
COc1ccc(C)cc1NC(=O)c1ccc(CN2CCN(c3ccccc3)CC2)cc1	50.1µM*	-12.2%	3.3%	-27.2%	-1.7	-16.9%
COc1cc(OC)cc(C(=O)N2CCN(C(=O)Cc3ccccc3)CC2)c1	.	0.9%	5.7%	-9.0%	2.8	-9.3%
CCc1ccc(NC(=O)Cn2cc(S(=O)(=O)c3ccc(F)cc3)c(=O)c3cc(OC)ccc32)cc1	-4.0%[59 µM]	.	-6.2%	-5.6%	.	7.5%
COc1ccc(CN(Cc2cccn2C)C(=O)c2cc3cc(OC)ccc3[nH]2)cc1	50.1µM*	4.6%	-5.3%	-28.6%	3.0	.
O=C1c2ccccc2C(O)(c2ncc[nH]2)N1C1CCCCC1 (stereo unspecified)	20µM*	-17.5%	1.6%	6.0%	7.1	0.0%
O=C(Nc1ccc2c(c1)ncn2-c1ccccc1)c1ccco1	11.2µM*	31.6µM*	1.9%	-8.0%	-0.7	-14.8%
Cc1cccc(NC(=O)COc2ccc(-c3nn(C)c(=O)c4ccccc34)cc2)c1	4.7%	-7.8%	7.4%	-26.7%	1.4	-10.2%
CCCCNC(=O)COc1ccccc1[N+](=O)[O-]	12.4%[59 µM]	3.8%	9.0%	6.8%	3.3	-0.7%
O=[N+]([O-])c1cccc(CNc2ccc3c(c2)CCC3)c1	12.6µM*	?	?	?	-3.1	?
CCOC(=O)C(=O)/C(C#N)=C/Nc1ccc(F)cc1	35.5µM*	-9.5%	-2.0%	-9.6%	-2.0	?
